# Source: PubChem BioAssay AID2284369 (EPA ToxCast)
# Inconclusive results are not listed. Active and inactive are the calls of the source. Rule for the calls: active = hit-call score of the fitted dose curve at least 0.9, where 1 is the maximum; inconclusive = response in the unintended direction; inactive = score below 0.9.
# Test system: frog Estrogen Receptor (ER1), gene 398734
# Assay: ATG_frER1_EcoTox2: Attagene TRANS-FACTORIAL EcoTox-2 HepG2 Assay for frog Estrogen Receptor (ER1)
# Method: ATG_EcoTox2 is a cell-based, multiplexed assay created by modifying the existing Attagene TRANS-FACTORIAL system to include a panel of nuclear receptors from some or all the following species: human (Homo sapiens), african clawed frog (Xenopus laevis), rainbow trout (Oncorhynchus mykiss), japanese medaka (Oryzias latipes), and zebrafish (Danio rerio). The ECOTOX2-FACTORIAL format uses HepG2, a human liver cell line, with measurements taken at 24 hours after chemical dosing in a 24-well plate. ATG_frER1_EcoTox2 is one of 29 assay components calculated in the ATG_EcoTox2 assay. It is designed to make measurements of mRNA induction, a form of inducible reporter, as detected with fluorescence intensity signals by Reverse transcription polymerase chain reaction (RT-PCR) and Capillary electrophoresis technology.The assay endpoint ATG_frER1_EcoTox2 was analyzed in the positive analysis fitting direction relative to DMSO as the negative control and baseline of activity. Using a type of inducible reporter, measures of mRNA for gain-of-signal activity can be used to understand the reporter gene at the transcription factor-level as they relate to the gene ER. Furthermore, this assay endpoint can be referred to as a primary readout, because this assay has produced multiple assay endpoints where this one serves a reporter gene function. To generalize the intended target to other relatable targets, this assay endpoint is annotated to the nuclear receptor intended target family, where the subfamily is steroidal.
# Human liver HepG2 cells are transiently transfected with multiple reporter transcription units (MRTUs) in 6-well plates using FuGene 6 reagent (Roche; 3 ml FuGene/1 mg DNA). The MRTU constructs are regulated by a cis-regulating element (promoter). Each RTU expresses a GAL4-UAS that regulates the transcription of a nearby target reporter gene sequence. A major difference between the CIS and TRANS system is that in CIS activities of endogenous TFs are measured, whereas the TRANS assay evaluates changes in activities of exogenous, chimeric NR-Gal4 proteins. […] At the end of 24 hour incubation, total RNA was isolated using TriZol reagent (Invitrogen). The isolated RNA is then reverse-transcribed using oligo(dT) primer and Mo-MLV reverse transcriptase (Invitrogen) with DNAse I (Ambion) treatment for 30 min. The one-tenth of the produced cDNA was amplified by PCR using Taq DNA polymerase (Invitrogen) and two reporter sequence-specific primers. The PCR products were fluorescently labeled by primer extension with 6-arboxyfluorescein (6-FAM) 5'-labeled reporter sequence-specific primer (2 min at 95 C, 20 s at 68 C and 10 min at 72 C) and these products were digested with 5U of HpaI (New England Biolabs) for 2h at 37 C. The fragments were purified using Qiaquick PCR columns (Qiagen), analyzed on an ABI 3130xL genetic analyzer (Applied Biosystems) with peak positions identified by using a set of X-rhodamine (ROX)-labeled MapMarker1000 molecular weight standards (BioVentures). The raw capillary electrophoresis data was processed using Attagraph software (Attagene).
SMILES,outcome,AC50
CN(CCOc1ccc(CC2SC(=O)NC2=O)cc1)c1ccccn1 (stereo not given),inactive,–
Cc1c(C)c2c(c(C)c1O)CCC(C)(COc1ccc(CC3SC(=O)NC3=O)cc1)O2 (stereo not given),inactive,–
Cc1ccc(C)c(OCCCC(C)(C)C(=O)O)c1,inactive,–
C[C@@H]1C[C@H]2[C@@H]3CCC4=CC(=O)C=C[C@]4(C)[C@@]3(F)[C@@H](O)C[C@]2(C)[C@@]1(O)C(=O)COP(=O)(O)O,inactive,–
CC(c1cc2ccccc2s1)N(O)C(N)=O (stereo not given),inactive,–
C[C@]12C=CC(=O)C=C1CC[C@@H]1[C@@H]2C(=O)C[C@@]2(C)[C@H]1CC[C@]2(O)C(=O)CO,–,50 µM (active)
CC(C)(Oc1ccc(CCNC(=O)c2ccc(Cl)cc2)cc1)C(=O)O,inactive,–
C=C(c1ccc(C(=O)O)cc1)c1cc2c(cc1C)C(C)(C)CCC2(C)C,inactive,–
CC(C)OC(=O)C(C)(C)Oc1ccc(C(=O)c2ccc(Cl)cc2)cc1,inactive,–
Cc1cccc(Nc2cc(Cl)nc(SCC(=O)O)n2)c1C,inactive,–
